Bioassay records: PubChem, National Center for Advancing Translational Sciences (NCATS)
Pf growth 96h – Primary qHTS for delayed death inhibitors of the malarial parasite plastid, 96 hour incubation. P. falciparum luciferase reporter growth, 96 h. Potency, µM (series often up to 28.7 µM), for the others: at the highest dose activity change, negative = inhibition, usual class: inhibitors. 6.9% of 320,000 active. AID 504834, 2011; further: potency means the concentration at half of the fitted maximal effect; on the % scale 0 is the no-effect control and ±100 the full control effect
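96 h incubation, 37 C, 5% CO2, of luciferase-reporter P. falciparum-infected RBCs (2% hematocrit, 0.05% parasitemia final) with test compounds; endpoint luminescence.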
Pf growth 48h – Primary qHTS for delayed death inhibitors of the malarial parasite plastid, 48 hour incubation; P. falciparum luciferase growth in erythrocytes, 48 h; Potency, µM (highest dose often 28.7 µM), for inactives: at the top dose activity change, negative = inhibition, hits mostly inhibitors; 5.9% of 310,000 active; AID 504832, 2011; further: potency means the concentration at half of the fitted maximal effect; on the % scale 0 is the no-effect control and ±100 the full control effect
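Firefly luciferase activity from engineered P. falciparum reports growth; inhibitors lower the luminescent signal. Cultures contained 2% hematocrit erythrocytes at 0.1% final parasitemia.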
NS1 function inh – qHTS Assay for Inhibitors of Influenza NS1 Protein Function | Potency, µM (doses to about 46.1 µM), without a hit: top-dose activity, positive = more growth | 0.4% of 270,000 active; calls by dose curve; further: potency means the concentration at half of the fitted maximal effect; actives are rising curves; nearly all actives have a fitted effect of over 50% in size
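In this qHTS, NS1 from influenza A is expressed in budding yeast, where it slows growth. Cells are switched from glucose to 2% galactose medium (pH 6.0, -URA), treated with compound, and growth recovery is read at OD600.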
Shiga inhibitor – A qHTS for Small Molecule Inhibitors of Shiga Toxin; Vero cells, Shiga toxin protein synthesis inhibition reporter; 9.2% of 290,000 active; inhibition, % at 38.7 µM; in the data active means inhibition mostly above about 28%, no sharp cut-off; inactive means mostly below about 43%; further: 0% is about no effect
FBPA Giardia inh – qHTS Assay for Inhibitors of Fructose-1,6-bisphosphate Aldolase from Giardia Lamblia; 0.71% of 290,000 active; A8B2U2; Potency, µM (top dose mostly 59.6 µM), for the others: at the top dose activity, negative = inhibition, actives largely listed as inhibitors; purified Giardia FBPA; further: potency means the concentration at half of the fitted maximal effect; on the % scale 0 is the no-effect control and ±100 the full control effect; nearly all actives have a fitted effect of over 55% in size
Target sequence (A8B2U2 whole entry, looked up): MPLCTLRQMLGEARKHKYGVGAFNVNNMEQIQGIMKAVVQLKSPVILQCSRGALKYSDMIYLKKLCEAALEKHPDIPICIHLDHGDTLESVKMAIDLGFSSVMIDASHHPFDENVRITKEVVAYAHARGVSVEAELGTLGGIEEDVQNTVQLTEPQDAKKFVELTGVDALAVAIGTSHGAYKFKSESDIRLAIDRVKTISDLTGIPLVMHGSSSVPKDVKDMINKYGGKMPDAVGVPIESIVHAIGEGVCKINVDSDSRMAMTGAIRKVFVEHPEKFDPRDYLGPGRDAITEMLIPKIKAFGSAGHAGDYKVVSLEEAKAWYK
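40 nM FBPA preincubated 10 min at RT with compound (up to 57.5 uM final), then substrate plus GAPDH/TPI/NAD/arsenate coupling and diaphorase/resazurin added. Fluorescence read after 20 min at RT, 525/598 nm.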
Cycloheximide cs – Cycloheximide Counterscreen for Small Molecule Inhibitors of Shiga Toxin; 12% of 300,000 active; cell reporter, cycloheximide protein synthesis inhibition counterscreen; max response, %; in the data active means max response mostly above about 13%, no sharp cut-off; inactive means mostly below about 14%; further: read at 38.3 µM for the half of the compounds with a filed dose; 0% is about no effect
The depositor's hits bear a star; ? = inconclusive; . = no result given; [ ] = another dose, or the depositor's remark. Compounds with a hit are over-represented: about 21% of the library has one in this group of screens. Unless noted, the call rests on the fitted dose curve; in most records, active means well fitted curve in the direction sought with a large enough effect; inconclusive means small, poorly fitted or top-dose-only effect, or another doubt; inactive means no such curve, though single readings can be large; an effect the other way counts as inactive or inconclusive.

SMILES	Pf growth 96h	Pf growth 48h	NS1 function inh	Shiga inhibitor	FBPA Giardia inh	Cycloheximide cs
COc1ccc(C[C@H]2c3cc(OC)c(OC)cc3CCN2C)cc1OC	.	.	.	.	-5%[21.7 µM]	.
COc1cc(OC)c(C(=O)NCc2ccco2)cc1OC	-16%	-52%	9%	-3	0%	15
COC(=O)C1=C(c2ccc(F)cc2OCc2ccccc2)C[C@@H]2CC[C@H]1N2C(=O)NCc1ccccc1Cl	4.1µM*	5.2µM*	.	.	.	.
C#CC(C)(C)NC(=O)c1ccccc1OC	50%	5%	-1%	-6	1%	-4
Cc1ccccc1OCc1nc2ccccc2c(=O)n1/N=C/c1cn[nH]c1-c1ccc(Br)cc1	5.2µM*	?	?	23	-2%	13*
COc1ccc(OCC(=O)NC2CCCN(Cc3ccc(Cl)cc3)C2)cc1 (stereo unspecified)	?	13µM*	-5%	-4	.	-3
CCN(/C=N/S(=O)(=O)c1ccc(Cl)cc1)CC	0%	3%	7%	-1	1%	-1
CC(=O)Nc1ccc(OC(=O)N(C)c2ccccc2)cc1	13%	36%	0%	20	3%	13
O=C(Cc1ccc(Br)cc1)OCC(=O)N1CCc2ccccc2C1	399%	14%	-12%	-8	-1%	-3
O=C(Cc1coc2ccc3ccccc3c12)N1CCN(c2ncccn2)CC1	8.3µM*	?	-9%	-8	1%	-1
COc1cccc(C(=O)Nc2nnc(Cc3ccc(OC)c(OC)c3)s2)c1	0%	12µM*	-5%	4	0%	3
CO[C@H]1C=CO[C@@]2(C)Oc3c(C)c(O)c4c(O)c(c5c(c4c3C2=O)NC2(CCN(CC(C)C)CC2)N=5)=NC(=O)C(C)=CC=C[C@H](C)[C@H](O)[C@@H](C)[C@@H](O)[C@@H](C)[C@H](OC(C)=O)[C@@H]1C	.	.	.	-1	-29%	6
CC(=O)c1ccc(NC(=O)c2sc3nc(N4CCOCC4)c4c(c3c2N)CCCC4)cc1	-16%	11%	?	65*	.	21*
O=C(Nc1ccc(S(=O)(=O)Nc2ncccn2)cc1)c1cccc(S(=O)(=O)N2CCOCC2)c1	32%	2%	1%	-4	16%	9
Cc1ccccc1OCC(=O)Nc1ccccc1-c1ccccc1	?	-54%	7%	42*	-4%	18*
Clc1ccc(CC[C@H](Cn2ccnc2)Sc2c(Cl)cccc2Cl)cc1	2µM*	5.7µM*	.	.	4%[21.7 µM]	.
CCOC(=O)c1c(C)n(Cc2ccccc2)c2ccc(OCC(O)Cn3nc(C)cc3C)cc12 (stereo unspecified)	9%	12µM*	15%	-4	-3%	-4
N#Cc1c(-c2cccc(Br)c2)cc(-c2cccnc2)nc1N	?	13µM*	25%	10	3%	-3
CC(C)(C)NC(=O)CN(Cc1ccccc1)S(=O)(=O)c1ccccc1	?	-5%	-15%	-3	0%	-1
O=[N+]([O-])/C(Cl)=C1\NCCN1Cc1ccc(Cl)nc1	40%	32%	4%	8	-5%	2
OC(c1ccc(F)cc1)C(CN1CCOCC1)c1ccccc1 (stereo unspecified)	10µM*	12µM*	2%	-4	-9%	-8
O=C(NN1C(=O)c2ccccc2NC1c1ccco1)c1ccc(Br)cc1 (stereo unspecified)	184%	70%	.	34	2%	16
CCOC(=O)N1CCN(c2ncnc3c2[nH]c2ccc(F)cc23)CC1	13µM*	?	-2%	-16	-2%	1
Cc1ccccc1/C=C/c1nc2ccccc2c(=O)n1Cc1ccccc1	10µM*	?	5%	8	6%	-3
CC(=O)N1CCN(c2ccc(NC(=O)c3cccc(Cl)c3Cl)cc2)CC1	52%	?	7%	-1	-11%	-2
O=C(CNC(=O)N1CC(=O)Nc2ccccc21)NCc1ccccc1Cl	7%	?	1%	-2	9%	-2
Cc1c(CN(C)Cc2cn(C)nc2-c2ccccc2F)[nH]c2ccccc12	3.7µM*	-9%	0%	-18	-6%	-2
